For 80 compounds, caspase activation results are on record in PubChem BioAssay AID2241 (Broad Institute, 2010).

Screen size: about 21,000 compounds; about 110 (0.52%) were called active. The sample as a whole holds a higher share of actives than the screen did. Unmarked numbers belong to inactive results.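 Rule for the calls: active = most replicate scores above 10, or exactly half above 10 with mean activity above 10; inconclusive = mean activity below 10 while half the replicates exceed 10; inactive = most replicate scores below 10.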

A short description of the test: inducers of caspase activity in MEF A1-2A-BIM cells, primary screen, A1 inhibitor project, cell-based, CaspaseGlo luminescence (AID 2241).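 Note: effector caspase 3 and 7 activity cleaving a DEVD luciferin substrate.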 The following applies: caspase-Glo luminescence, 3 h, stronger effect = higher value, percent of clofoctol signal, DMSO as zero, concentration not given here.
Turning to `O=C(Nc1nccs1)C1CCCN(C(=O)c2cnn(-c3ccccc3)c2-n2cccc2)C1` (stereo not given), the caspase activation was 0.381%.
Then `COc1ccc(S(=O)(=O)N(C)C[C@H]2Oc3ccc(NC(=O)Nc4c(C)noc4C)cc3C(=O)N([C@H](C)CO)C[C@H]2C)cc1`, with -0.141%; and `Cc1noc(C)c1NC(=O)Nc1ccc2c(c1)C(=O)N([C@@H](C)CO)C[C@@H](C)[C@H](CN(C)Cc1ccc(C(F)(F)F)cc1)O2`, with -0.666%.
Then `O=C(CC1SC(=NC2CC3C=CC2C3)NC1=O)Nc1ccccc1Cl` (stereo not given), with 0.103%; and `O=c1c2ccccc2nc(SCc2cccc(F)c2)n1C1CC1`, with -0.676%.
On to `O=C(/C=C/c1ccccc1)c1ccc(O[C@@H]2O[C@H](CO)[C@@H](O)[C@H](O)[C@H]2O)cc1O`, for which the caspase activation is -0.127%.
Regarding `CC(=O)Nc1ccc(N=Cc2ccc(N3CCOCC3)cc2)cc1`, the caspase activation was -0.682%.
Then `CCCOC(=O)c1cc2ccccc2oc1=O`, with -1.82%; and `C[C@H]1CN([C@@H](C)CO)C(=O)c2cc(NC(=O)Nc3ccccc3)ccc2O[C@H]1CN(C)C(=O)Nc1ccc(F)cc1`, with 0.365%.
Then `Oc1c(Cl)cc(Cl)cc1C1Nc2cc(C(F)(F)F)ccc2-n2cccc21` (stereo not given), with -0.566%.
Then `CC1CCN(S(=O)(=O)c2ccc3nc(-c4ccccn4)cc(C(=O)NC4CCCC4)c3c2)CC1`, with -1.16%; and `Cc1noc(C)c1NC(=O)N(C)C[C@H]1Oc2ccc(NS(=O)(=O)c3ccc(F)cc3)cc2C(=O)N([C@@H](C)CO)C[C@H]1C`, with 0.124%.
Consider `CC1(C)CC(=O)C(C=NCc2cccnc2)=C(O)C1`, for which the caspase activation was 1.24%.
Then `COc1ccc(NC(=O)Nc2ccc3c(c2)C(=O)N([C@@H](C)CO)C[C@H](C)[C@@H](CN(C)Cc2ccc4c(c2)OCO4)O3)cc1`, with 0.747%; and `O=C1CC(c2ccccc2)C(=O)N1c1ccc(F)cc1` (stereo not given), with 0.129%; and `O=C(O)CCCC=C(c1ccccc1)c1ccccc1`, with -0.527%.
Regarding `C/C=C(/C)C(=O)O[C@H]1CC(C)(C)C[C@H]2C3=CCC4[C@@]5(C)CC[C@H](O[C@@H]6O[C@H](C(=O)O)[C@@H](O[C@@H]7O[C@H](CO)[C@H](O)[C@H](O)[C@H]7O[C@@H]7O[C@H](CO)[C@@H](O)[C@H](O)[C@H]7O)[C@H](O)[C@H]6O[C@@H]6O[C@@H](C)[C@H](O)[C@@H](O)[C@H]6O)C(C)(C)C5CC[C@@]4(C)[C@]3(C)[C@@H](O)[C@@H](O)[C@@]12CO` (stereo not given in full), the caspase activation is -2.44%.
Consider `CC1CCN(C(=O)Cn2cnc3c(cnn3-c3ccccc3)c2=O)CC1`, for which the caspase activation was -0.191%.
Then `COc1cccc(NC(=O)c2cc3c(s2)-c2c(C)cccc2OC3)c1`, with -5.23%; and `CCCCn1c2ccccc2c2nc3ccccc3nc21`, with -1.06%.
Then `CCc1nnc(NC(=O)c2cc(S(=O)(=O)N3CCc4ccccc43)cn2C)s1`, with 1.26%.
As for `Cc1cccc(NC(=O)c2ccc(C)c(S(=O)(=O)N3CCCC3)c2)c1`, the caspase activation is -5.91%.
As to `CC(C)OC(=O)C1=c2s/c(=C\c3cccnc3)c(=O)n2C(N)=C(C#N)C1c1cccnc1` (stereo not given), the caspase activation was -0.566%.
In the case of `CCSc1ccc2nnc(CCNC(=O)c3ccccc3)n2n1`, the caspase activation was 0.0984%.
As for `COc1ccc(S(=O)(=O)Nc2ccc3c(c2)C(=O)N([C@@H](C)CO)C[C@H](C)[C@H](CN(C)Cc2ccc(C(=O)O)cc2)O3)cc1`, the caspase activation was 0.618%.
Turning to `COc1cc(C=Nc2ccc(Cl)cc2)ccc1OC(=O)/C=C/c1cccs1`, the caspase activation is -0.187%.
For the compound `Cc1cccc(N2CCN(C(=O)CCn3c(=S)[nH]c4cc5c(cc4c3=O)OCO5)CC2)c1C`, the caspase activation was -1.1%.
Consider `O=C(Nc1cccc(-c2nc3ccccc3o2)c1)c1ccc(Br)cc1`, for which the caspase activation was 14.9% (active).
Turning to `Cc1nc(C2COc3ccccc3O2)ncc1S(=O)(=O)c1ccc(Cl)cc1` (stereo not given), the caspase activation was -0.851%.
For the compound `C[C@@H]1CN([C@H](C)CO)C(=O)c2cc(NC(=O)Cc3ccccc3)ccc2O[C@H]1CN(C)S(=O)(=O)c1cn(C)cn1`, the caspase activation was 0.269%.
Then `CN(CCOC(=O)C1c2ccccc2Oc2ccccc21)Cc1ccccc1`, with 1.21%; and `CC1CCC(C(C)C)C(=O)/C1=C\c1ccc(NC(=O)CCC(=O)O)cc1` (stereo not given), with -1.52%.
Regarding `CCCOc1ccc(Oc2nc(N(C)C)nc(N(C)C)n2)nn1`, the caspase activation was 0.458%.
Then `CC1=C(Cc2ccc(OC(=O)c3ccccc3)cc2)C(=O)C(C(C)C)CC1` (stereo not given), with 0.579%.
Then `COc1ccc(OC)c2c(C)cc(=O)[nH]c12`, with 0.675%; and `Cc1ccc(-n2c(C)cc(C=C3C(=O)c4ccccc4C3=O)c2C)cc1`, with -6.47%; and `O=C1CCCCC1C(=O)c1ccccc1` (stereo not given), with -0.0515%.
Take `O=C(Cc1ccccc1)N1CCCc2ccccc21`: the caspase activation is 1.12%.
For the compound `O=C(NCc1ccc2c(c1)OCO2)C12CC3CC(CC(C3)C1)C2`, the caspase activation is 0.545%.
Regarding `C[C@@H]1CN([C@H](C)CO)C(=O)c2cc(NC(=O)C3CCCCC3)ccc2O[C@@H]1CN(C)CC1CCCCC1`, the caspase activation was 0.287%.
As to `C[C@@H]1CN([C@@H](C)CO)C(=O)c2cc(NS(=O)(=O)c3ccccc3)ccc2O[C@H]1CN(C)CC1CC1`, the caspase activation is -0.166%.
Take `Cc1nc2ccccn2c1-c1ccnc(SCC(=O)c2ccc(Cl)cc2)n1`: the caspase activation was 2.75%.
Regarding `CC(C)[C@H](CO)Nc1nc(Nc2cc(N)cc(Cl)c2)c2ncn(C(C)C)c2n1`, the caspase activation was 13.9% (active).
With `COc1ccc(NC(=O)N(C)C[C@H]2Oc3ccc(NS(=O)(=O)c4ccc(F)cc4)cc3C(=O)N([C@@H](C)CO)C[C@@H]2C)cc1`, the caspase activation was -0.29%.
Then `Cc1nn(C)cc1C(=O)c1ccccc1`, with 0.635%; and `C[C@@H]1CN([C@H](C)CO)C(=O)c2cc(NC(=O)Cc3cn(C)c4ccccc34)ccc2O[C@@H]1CN(C)S(=O)(=O)c1cccs1`, with -0.00537%.
Then `O=C1c2ccccc2C(=O)C1c1cc(=O)[nH]c2c1ccc1ccccc12`, with -0.299%.
For `CCC(=O)c1ccc(OC(=O)C2c3ccccc3Oc3ccccc32)cc1`, the caspase activation was -0.0959%.
As to `CCCCn1c2nc3ccccc3nc2c2c(N)ncnc21`, the caspase activation is -0.174%.
Then `C[C@@H]1CN([C@@H](C)CO)C(=O)c2cc(NC(=O)Nc3ccc(F)cc3)ccc2O[C@H]1CN(C)CC1CCCCC1`, with 0.271%; and `CCCNC(=O)c1ccc2c(c1)N(Cc1ccc(F)cc1)CCS2`, with -0.988%.
Then `C[C@@H]1CN([C@H](C)CO)C(=O)c2cc(NC(=O)Nc3ccccc3)ccc2O[C@H]1CN(C)S(=O)(=O)c1ccc(F)cc1`, with -0.342%; and `NC(=O)c1nnc2cc(-c3ccccc3)nn2c1N`, with -5.53%.
In the case of `Cc1ccc(NC2=CC(=O)NC2)cc1`, the caspase activation was 1.28%.
Then `CCOC(=O)c1cc(=O)c2ccc(OCc3ccccc3)cc2o1`, with -1.74%; and `OCCN1N=C2c3ccccc3CCC2C1c1ccccc1Cl` (stereo not given), with 0.231%.
Then `O=C(Nc1ccc(S(=O)(=O)Nc2nccs2)cc1)N1c2ccccc2Sc2ccccc21`, with 0.0197%.
Then `O=C(c1ccccc1)C(CC(=O)N1CCOCC1)c1ccccc1` (stereo not given), with 0.00844%; and `O=C(NCSc1nc2ccccc2s1)c1ccco1`, with 0.614%.
As for `CC(C)(C)c1ccc(Cn2c(=N)n(CC(=O)O)c3ccccc32)cc1`, the caspase activation is -0.508%.
Then `CCOC(=O)c1c(C)n(O)c2ccc3nonc3c12`, with -0.716%; and `COc1ccc(-c2cc(C(F)(F)F)nc(SCC(=O)N3CCCCCC3)n2)cc1OC`, with -1.22%; and `CCOC(=O)c1cc(CC)sc1/N=C/C1C(=O)c2ccccc2C1=O`, with 0.959%.
As to `C[C@@H]1CN([C@H](C)CO)C(=O)c2cc(NC(=O)NC3CCCCC3)ccc2O[C@H]1CN(C)S(C)(=O)=O`, the caspase activation was 0.129%.
With `COc1ccc(S(=O)(=O)Nc2ccc3c(c2)C(=O)N([C@H](C)CO)C[C@@H](C)[C@H](CN(C)C(=O)Nc2ccc4c(c2)OCO4)O3)cc1`, the caspase activation was 0.103%.
For `NC(=S)c1nc(-c2ccccc2)oc1N`, the caspase activation is -1.84%.
Regarding `Cc1noc(C)c1NC(=O)N(C)C[C@@H]1Oc2ccc(NS(C)(=O)=O)cc2C(=O)N([C@H](C)CO)C[C@@H]1C`, the caspase activation is -0.083%.
Then `C[C@H](CO)N1C[C@H](C)[C@@H](CN(C)Cc2ccccc2)Oc2ccc(NC(=O)Nc3ccc4c(c3)OCO4)cc2C1=O`, with 0.17%; and `Cc1cccc(NC(=O)C2C3CC/C=C\CCC32)c1` (stereo not given), with 1.35%; and `COc1cc2c(cc1OC)C1CN3CCc4cc(OC)c(OC)cc4C3CN1CC2` (stereo not given), with -0.199%.
Then `Cc1ccc(S(=O)(=O)c2no[n+]([O-])c2S(=O)(=O)c2ccc(C)cc2)cc1`, with -3.56%.
Then `C=CCn1c(SCc2nnc(SCC(=O)c3ccc(Cl)cc3)o2)nnc1-c1ccccc1`, with 0.865%; and `S=C(Nc1cccc(Cl)c1)NC1CCSc2ccc(Cl)cc21` (stereo not given), with 1.82%; and `C[C@H]1CN([C@@H](C)CO)C(=O)c2cc(NS(=O)(=O)c3ccc(F)cc3)ccc2O[C@H]1CN(C)CC1CC1`, with 1.58%.
For the compound `CN1C(=O)C(Cc2ccccc2)(Cc2ccccc2)c2ccccc21`, the caspase activation is -0.527%.
For `O=C(COc1ccccc1)NCCc1nc2ccccc2n1Cc1ccccc1`, the caspase activation was 0.301%.
Then `O=C(c1nc2ncccn2n1)N(Cc1ccccc1)Cc1ccccc1`, with -0.322%.
Then `Cc1sc2nc3n(c(=O)c2c1C)N=C(c1ccc(F)cc1)CS3`, with -1.09%; and `Nc1c(C(=O)N2CCCCC2)sc2nc3c(cc12)CCC3`, with -1.2%.
Take `O=C(NCc1ccc2c(c1)OCO2)c1ccc(Cl)cc1`: the caspase activation is -0.323%.
